Assay outcomes (PubChem)
DT40 TDP1 no CPT – qHTS for Inhibitors of human tyrosyl-DNA phosphodiesterase 1 (TDP1): qHTS in cells in absence of CPT; DT40 Tdp1-/- hTDP1 cells, no CPT, ATP luminescence, 48 h; Potency, µM (highest dose often 46.2 µM), without a hit: top-dose activity change, negative = growth inhibition, actives largely listed as inhibitors; 420,000 compounds, 15% hits; note: potency is the fitted concentration of half-maximal effect; % is set by controls: 0 for no effect and ±100 for the full control effect; nearly all actives have a fitted effect of over 55% in size
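Growth kinetics read by CellTiter-Glo luminescence after ≥48 hr at 37 °C. Cells: DT40 Tdp1-/- stably carrying human TDP1, 400 per well, compound exposure in the absence of CPT (DMSO vehicle).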
SW480 rerep – inducers of DNA re-replication in SW480 colon cancer cells; 340,000 compounds, 1.8% hits; SW480 DNA re-replication, Hoechst DNA content imaging, 48 h; Potency, µM (series often up to 46.1 µM), without a hit: at the highest dose re-replication activation, hits mostly activators; note: potency is the fitted concentration of half-maximal effect; % of control where 0% means no effect; nearly all actives have a fitted effect of over 55% in size
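Image-based read-out: total Hoechst fluorescence of nuclei (405 nm excitation, 500-530 nm emission), with hits raising the fraction of high-intensity nuclei. SW480 colon cells incubated 48 hr with compounds at 37 C.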
MCF10A rerep – DNA re-replication induction in MCF 10a cells | MCF 10A DNA re-replication, Hoechst nuclear intensity, 48 h | Potency, µM (series often up to 46.1 µM), inactives show at the highest dose activity, positive = re-replication, hits mostly activators | 350,000 compounds, 2.9% hits; note: potency is the fitted concentration of half-maximal effect; % of control where 0% means no effect; nearly all actives have a fitted effect of over 50% in size
DT40 TDP1 CPT – growth inhibition of DT40 Tdp1-/-;hTDP1 cells with camptothecin (screen for TDP1 inhibitors); Potency, µM (doses to about 46.2 µM), inactives show at the highest dose activity change, negative = growth inhibition, actives largely listed as inhibitors; AID 686979; chicken DT40 Tdp1-/-;hTDP1 cells + 20 nM CPT, ATP luminescence, 48 h; 420,000 compounds, 12% hits; note: potency is the fitted concentration of half-maximal effect; % is set by controls: 0 for no effect and ±100 for the full control effect; nearly all actives have a fitted effect of over 55% in size
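Chicken DT40 Tdp1-/- cells complemented with human TDP1, 400 cells/well, exposed to compounds plus 20 nM camptothecin for at least 48 h at 37 C; viability read as ATP content by CellTiter-Glo luminescence.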
Chronic BCR inh – inhibitors of chronic active B-cell receptor signaling | Potency, µM (series often up to 46.1 µM), inactives show at the highest dose activity change, negative = inhibition, usual class: inhibitors | ABC-DLBCL IkBa-CBG/CBR reporter, luminescence ratio, 4 h | 340,000 compounds, 0.05% hits; active = well fitted inhibition curve with a large enough effect in the signal ratio, with a control signal flat, not every such curve was filed as active; inconclusive = small, poorly fitted or top-dose-only effect, or effect the other way, or a change in a side signal; the % refers to the signal ratio;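 note: potency is the fitted concentration of half-maximal effect; plate controls were basal doxycycline-induced cells for no effect and cells given 10 µM MG132 for full effect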
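Compounds up to 46 uM were incubated four hours with TMD8 cells whose green CBG68 luciferase is fused to IkappaBalpha; red CBR luminescence normalised the signal, and concentration-effect curves were fitted to fusion, red and ratio data.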
IL1B secr inh – inhibitors of inflammasome signaling (IL-1 beta secretion); THP-1 LPS/ATP IL-1B secretion, AlphaLISA, 16 h; stronger effect = lower value; activity change, % at 57.5 µM; 360,000 compounds, 4.7% hits; in the data active = activity change below about -50%; inconclusive = mostly about -30% to -49%; note: % is set by controls: 0 for no effect and ±100 for the full control effect
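Secreted IL-1B measured by AlphaLISA bead assay after 16 h compound exposure of THP-1 cells; compounds (final up to 57.5 uM) added 1 h before LPS (250 ng/mL) and ATP (1.25 mM) stimulation; lower signal means less secretion.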
* marks the source's active call; other numbers are inactive results; i = inactive; ? = inconclusive; · = no result shown. The list is not random: actives were taken first. Their share in the collection is about 19%. Unless noted, calls come from the whole dose curve; as a rule, active = well fitted curve in the direction sought with a large enough effect; inconclusive = small, poorly fitted or top-dose-only effect, or another doubt; inactive = no such curve, though single readings can be large; an effect the other way counts as inactive or inconclusive.

SMILES | DT40 TDP1 no CPT | SW480 rerep | MCF10A rerep | DT40 TDP1 CPT | Chronic BCR inh | IL1B secr inh
COc1cc(CN2C[C@@H](CO)O[C@@H](n3cnc4c(Nc5ccccc5)ncnc43)C2)cc(OC)c1OC | ? | · | · | ? | · | 19.6
COc1cccc2c1OCC(C(=O)OCc1cccnc1)=C2 | -2.9% | -2.3% | 11.5% | 3.8% | ? | -52.6*
COc1ccc(C2Nc3ccccc3C(=O)N2Cc2ccco2)cc1OC (stereo not given) | 22.4µM* | · | · | 8.91µM* | · | ·
O=C(O)c1cccc(CN2C(=O)S/C(=C/c3ccccc3[N+](=O)[O-])C2=O)c1 | ? | ? | ? | -18.1% | ? | -82.0*
Cc1cc(C)c(S(=O)(=O)Nc2cc(-c3cn4ccccc4n3)ccc2C)cc1C | 20.6µM* | · | · | 20.6µM* | · | ·
O=C(Nc1nnc(S(=O)(=O)N2CCOCC2)s1)c1ccc(F)cc1 | -3.6% | -14.2% | 13.1% | 11.1% | ? | 13.3
Cc1ccc([C@@H]2[C@@H]3C(=O)N(C)C(=O)[C@@H]3[C@]3(C)C(=O)N(Cc4ccc(-c5ccccc5)cc4)CC(=O)N23)o1 | -8.8% | 5.3% | -2.6% | ? | -7.8% | 3.4
CCOc1ccc(NC(=O)c2cc(S(=O)(=O)N3CCCCC3)c[nH]2)cc1 | -19.2% | 0.3% | 2.0% | -0.1% | 0.5% | 13.4
Cc1ccc2nc(-c3cccc(Cl)c3)c(Cc3ccccc3)n2c1 | 16.4µM* | · | · | 20.6µM* | · | -5.2
COc1nc(C#N)nc(N2CCCCC2)n1 | 20µM* | · | · | ? | · | ·
CCN(CC)CCNC(=S)NC(=O)c1cn(-c2ccccc2)nc1-c1ccc(OC)cc1 | ? | ? | ? | ? | -17.7% | ?
CC(C)C(=O)Nc1cccc(C(=O)Nc2nnc(CC(C)(C)C)s2)c1 | ? | · | · | -21.0% | · | ·
COc1cccc(CNC(=O)c2cccc(-n3c(C)nc4cccnc43)c2C)c1 | ? | · | · | 20.6µM* | · | ·
O=C(NC1CC1(c1ccccc1)c1ccccc1)c1ccccc1 (stereo not given) | -27.3% | 13.3% | 15.8% | -3.2% | · | -16.9
COc1cc(/C=C(/C#N)c2nc3ccccc3[nH]2)ccc1OCC(=O)Nc1ccccc1C(C)C | 5.8µM* | ? | 2.91µM* | 4.61µM* | 4.1% | 18.5
CCOC(=O)COc1cc(OCC(=O)OCC)c2c3c(c(=O)oc2c1)CCCC3 | 4.9% | -1.2% | 5.4% | 9.2% | ? | 32.4
CCOc1ccc(/C(O)=C2\C(=O)C(=O)N(c3ccccn3)C2c2ccccc2F)c(C)c1 (stereo not given) | ? | · | · | ? | · | 0.5
Cc1cccc(C)c1NC(=O)CN(C)c1ccc(C(F)(F)F)cn1 | ? | 11.6µM* | 1.3% | -3.7% | 3.1% | -5.7
O=C(/C=C/c1ccc(-c2ccc(F)cc2)o1)N1CCCC1 | 20.6µM* | 7.0% | 5.9% | ? | ? | -75.4*
O=C(NCCc1cccs1)c1ccc(CS(=O)Cc2ccc(Cl)cc2)o1 (stereo not given) | -0.1% | 13.6% | 9.5% | ? | ? | 13.3
CCOC(=O)C1(CC2CC2)CCN(C(=O)c2ocnc2C)CC1 | -23.1% | -2.4% | -3.6% | -17.4% | 8.2% | -0.3
CCn1c(-c2csc3c2CCCC3)n[nH]c1=S | 23.1µM* | -9.3% | -6.1% | 29.1µM* | -11.1% | -5.0
CN1/C(=C\C(=O)COc2ccc3c(c2)OCO3)C(C)(C)c2ccccc21 | 8.2µM* | ? | 13µM* | 8.2µM* | -5.5% | -78.4*
COCCNC(=O)/C(C#N)=C/c1c(N2CCN(c3ccccc3)CC2)nc2c(C)cccn2c1=O | ? | ? | 22.1% | 23.1µM* | 2.2% | 71.5
Cc1ccc(NC(=O)COC(=O)c2cccc(C)c2[N+](=O)[O-])cc1S(=O)(=O)N1CCCCC1 | ? | -11.4% | -0.9% | 16.4µM* | -4.5% | 0.0
SMILES | DT40 TDP1 no CPT | SW480 rerep | MCF10A rerep | DT40 TDP1 CPT | Chronic BCR inh | IL1B secr inh
O=[N+]([O-])c1ccc(Cl)cc1NCC1CCCO1 (stereo not given) | -3.6% | -1.4% | 4.5% | -10.9% | -0.5% | -9.9
O=C(CCC1N=C2c3ccccc3N=C(SCC(=O)Nc3ccc(F)cc3)N2C1=O)NCc1cccs1 (stereo not given) | 14.6µM* | · | · | 14.6µM* | 1.8% | ·
OCCC1CN(Cc2cnc(-c3cccc4ccccc34)nc2)CCN1C1CCCCC1 (stereo not given) | 18.4µM* | 1.84µM* | 9.0% | 23.1µM* | -21.9% | -23.2
CCCOc1ccc(C2c3c(oc4ccccc4c3=O)C(=O)N2c2nc(C)c(C(=O)OCC)s2)cc1 (stereo not given) | -19.9% | · | · | 8.3% | · | ·
CC1CCCC(NC(=S)Nc2cccc(S(=O)(=O)N(C)C)c2)C1C (stereo not given) | 18.4µM* | -0.2% | -1.3% | ? | ? | 25.7
Cc1ccc(NC(=O)COc2cccc(C)c2C)cc1S(=O)(=O)N1CCCCCC1 | 18.4µM* | -100.3% | -0.8% | ? | 11.4% | -29.6
COc1cc(C(=O)NCC(c2cccnc2)N2CCN(c3ccc(F)cc3)CC2)cc(OC)c1OC (stereo not given) | 20.6µM* | -0.8% | 12.7% | ? | 0.2% | 16.1
CCOC(=O)C1=NNC(C(=O)c2ccc(C)cc2)C1c1ccc(OC)cc1 (stereo not given) | ? | 0.2% | 0.7% | ? | ? | -14.9
COc1cc(C2C(C#N)=C(N)N(c3ccc(F)cc3)C3=C2S(=O)(=O)CC3)ccc1O (stereo not given) | ? | ? | ? | 13µM* | ? | -22.4
Cc1cc(N2CCC(C)CC2)nc(SCC(=O)c2ccccc2)n1 | -83.5% | -1.9% | ? | ? | ? | -61.7*
O=C(COC(=O)CNC(=O)c1ccccc1)Nc1ccc(Cl)cn1 | -9.4% | -11.6% | -17.8% | -21.7% | ? | 6.7
CCn1cc(CCC(=O)NC(C)c2ccccc2)c2ccccc21 (stereo not given) | -4.2% | -12.4% | 1.8% | -13.1% | ? | -10.2
COc1cc(C(=O)O/N=C(\N)c2ccccn2)cc(OC)c1OC | ? | 0.1% | 7.0% | ? | ? | -27.5
CC(=O)CCC(=O)OCC(=O)c1ccc(C(F)(F)F)cc1 | -2.9% | 28.1% | 0.6% | 7.3% | 12.8% | 18.7
CCOC(=O)C1(CCOC)CCN(Cc2nc(-c3cccs3)oc2C)CC1 | ? | ? | -2.4% | ? | -6.5% | 18.1
Cc1ccnc(N=Cc2nc(-c3ccccc3Br)oc2O)c1 | -3.3% | -192.1% | -0.7% | 7.2% | ? | 1.2
CCOC(=O)c1c(NC(=O)c2ccc(-n3cnnn3)cc2)sc2c1CCCC2 | 16.4µM* | ? | ? | 11.6µM* | -1.6% | 0.0
CCOc1cc(CN2CCN(CCc3ccccc3)C(CCO)C2)ccc1OC (stereo not given) | ? | ? | -1.1% | ? | -3.1% | -68.9*
